# Screening data as filed in PubChem.
# In the library only some 1.8% were active in any assay of this set; here they are far more common.
# Granule exo inh: LAMP-1 surface exposure blockers, TALL-104 cells – cell-based, flow cytometry, MLPCN library, primary screen; hit rate 0.66% among 360,000; TALL-104 LAMP-1 surface exposure; cells stimulated with thapsigargin and PMA; inhibition, % at 10 µM;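 active means inhibition above about 55%, limit read from the data; inconclusive means no clear call, values can overlap the other calls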
# ABCB6 inh MLPCN: ABCB6 transporter inhibitors, primary screen, K562-ABCB6 cells, flow cytometry, MLPCN library; K562-ABCB6 porphyrin accumulation, 1 h; hits give low values; fluorescence ratio to DMSO, % at 10 µM; hit rate 0.19% among 360,000;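 active means fluorescence ratio to DMSO below 75%, the collection mean minus 3 SD; inconclusive means too few cells collected in the well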;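 further: signal is porphyrin accumulated inside mitochondria; 100% equals median channel fluorescence of DMSO control wells; lower ratio means ABCB6 inhibition with less porphyrin fluorescence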
# Target sequence (Q9NP58 whole entry, looked up): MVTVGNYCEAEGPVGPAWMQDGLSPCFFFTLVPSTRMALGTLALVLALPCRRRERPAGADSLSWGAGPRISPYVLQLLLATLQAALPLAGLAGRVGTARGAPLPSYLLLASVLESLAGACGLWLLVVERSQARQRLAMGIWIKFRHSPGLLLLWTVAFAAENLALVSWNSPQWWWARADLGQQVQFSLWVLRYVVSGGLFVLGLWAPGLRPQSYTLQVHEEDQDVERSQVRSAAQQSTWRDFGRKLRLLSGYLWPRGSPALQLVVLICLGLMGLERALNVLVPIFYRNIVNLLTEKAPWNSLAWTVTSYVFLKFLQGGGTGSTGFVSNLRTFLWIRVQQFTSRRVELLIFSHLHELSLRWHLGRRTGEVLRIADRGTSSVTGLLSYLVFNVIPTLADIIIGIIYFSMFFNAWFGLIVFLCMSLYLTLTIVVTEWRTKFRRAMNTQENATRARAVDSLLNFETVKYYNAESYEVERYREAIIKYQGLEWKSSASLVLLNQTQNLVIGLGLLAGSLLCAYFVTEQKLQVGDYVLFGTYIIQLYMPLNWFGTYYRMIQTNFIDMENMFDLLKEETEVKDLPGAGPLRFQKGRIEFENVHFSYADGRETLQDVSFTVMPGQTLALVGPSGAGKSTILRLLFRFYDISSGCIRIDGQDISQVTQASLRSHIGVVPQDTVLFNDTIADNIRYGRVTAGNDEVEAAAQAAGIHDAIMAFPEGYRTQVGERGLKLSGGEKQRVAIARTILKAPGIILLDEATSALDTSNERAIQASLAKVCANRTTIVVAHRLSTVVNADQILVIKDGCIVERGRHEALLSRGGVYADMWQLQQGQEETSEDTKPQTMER
# Myeloid diff MLP: induction of myeloid progenitor differentiation, primary screen, cell-based, flow cytometry, MLPCN library | ER-HoxA9 myeloid progenitors, lysozyme-GFP differentiation | calls only at 10 µM | hit rate 1% among 360,000 | AID 624256, 2012;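 active means normalized GFP-positive differentiation at or above the plate's own cutoff, the solvent-only control mean plus 3 SD; inconclusive means no clear call, values can overlap the other calls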;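 further: cells exposed to compound for four days before flow analysis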
# Myeloid diff: inducers of myeloid progenitor differentiation, confirmation, cell-based, GFP/Mac1 flow cytometry, cherry pick 01 | hit rate 2% among 2,300 | shares compounds with Myeloid diff MLP | AID 651706, 2012 | calls only | ER-HoxA9 myeloid progenitors, GFP/Mac1 double-positive flow;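 active means share of green or green-and-red cells above 9 and 9% in run 1 or 4 and 3% in run 2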
# GFP autofluor: compound fluorescence in myeloid differentiation counter-screen | hit rate 7.4% among 2,300 | fluorescence response, % (test concentration not listed) | shares compounds with Myeloid diff MLP | ER-HoxA9 myeloid progenitors, no estrogen, GFP autofluorescence flow cytometry; vehicle wells 0%, positive control 100%;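 active means over 5% cells positive for green fluorescent reporter, or over 2% positive for both it and APC stain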;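 further: range taken on the double positive population between DMSO and positive control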
# * hit, by the source's call; i = inactive; ? = inconclusive; / = no result given; + = active, no number.
SMILES,Granule exo inh,ABCB6 inh MLPCN,Myeloid diff MLP,Myeloid diff,GFP autofluor
COCCNCc1ccccc1[N+](=O)[O-],-5.1,100.0,i,/,/
O=C(NC(=S)Nc1ccccc1C(=O)O)c1cncc(Br)c1,-2.9,98.0,i,/,/
CCOc1ccc2ccc(OCC)c(/C=N/n3cnnc3)c2c1,4.6,101.0,i,/,/
O=C(NC(=S)Nc1ccc(CN2CCCCC2)cc1)c1cc2ccccc2o1,41.7,101.0,i,/,/
CCCN1CCC(NC(=S)Nc2ccc(C(=O)OCC)cc2)CC1,0.0,101.0,i,/,/
COc1ccccc1Cc1c(C(C)(C)C)nc2c3ccccc3ccn12,-1.5,102.0,+,i,0.0
COc1ccc(OC)c(NC(=O)C2CCN(S(=O)(=O)c3ccc4c(c3)CC(C)N4C(C)=O)CC2)c1 (stereo unspecified),-0.2,93.0,i,/,/
Cn1cnc(C(=O)NCc2ccc(CNC(=O)OC(C)(C)C)cc2)c1C(=O)NCc1ccc(CNC(=O)OC(C)(C)C)cc1,5.3,85.0,i,/,/
COC(=O)c1c(NC(=O)COC(=O)CNC(=O)c2cccc(OC(F)F)c2)sc(C)c1C,-2.5,103.0,i,/,/
CC(=O)OCC1CCCC2=C(C)C(=O)CCC21COC(C)=O (stereo unspecified),1.1,100.0,i,/,/
Cc1ccc(-c2nnc3sc(C4COc5ccccc5O4)nn23)cc1 (stereo unspecified),4.3,101.0,i,/,/
CC1CCc2nc(N)c(C#N)c(-c3cccnc3)c2C1 (stereo unspecified),5.5,95.0,i,/,/
CCCCn1ccnc1C(=O)c1cc(S(=O)(=O)N2CCOCC2)ccc1C,14.5,97.0,i,/,/
COc1ccccc1-c1cccc([C@@H]2C[C@H]3[C@H](CON3C)CN2C(=O)CCc2ccccc2)c1,-2.7,91.0,i,/,/
O=S(=O)(c1ccc(=S)[nH]c1)N1CCCC1,-2.4,103.0,+,i,61.9*
Fc1cccc(F)c1/C=C/c1ccc2ccccc2n1,-1.5,102.0,i,/,/
CN(Cc1ccccc1)C(=O)c1ccc2c(c1)OCO2,0.1,99.0,i,/,/
COc1ccc(NC(=O)c2ccccc2NC(=O)c2ccccc2C(=O)O)c(OC)c1,-5.8,98.0,i,/,/
Cc1cccc(Nc2nnc(-c3ccc(N4CCOCC4)c([N+](=O)[O-])c3)c3ccccc23)c1,3.0,100.0,?,/,/
O=C(O)Cc1sc(N/N=C\c2ccncc2)nc1-c1ccccc1,-0.8,89.0,i,i,0.0
Cc1ccccc1OCc1ccc(C(=O)N2CC(C)OC(C)C2)o1 (stereo unspecified),-15.2,81.0,i,/,/
CN(C)CCNC(=O)/C(=C/c1ccc(-c2ccc(Cl)cc2)o1)NC(=O)c1ccccc1,4.4,100.0,i,/,/
CCN(CC)S(=O)(=O)c1ccc(F)cc1,-1.0,105.0,i,/,/
N#C/C(=C\c1ccccc1C(=O)O)c1nc2ccccc2[nH]1,-1.3,102.0,i,/,/
CCOC(=O)c1nnc(-c2ccccc2)nc1NCc1ccc(Cl)cc1,5.7,92.0,i,/,/
SMILES,Granule exo inh,ABCB6 inh MLPCN,Myeloid diff MLP,Myeloid diff,GFP autofluor
COC(=O)[C@@]1(Cc2ccc(OC)cc2)[C@H]2c3cc(C(=O)N4CCCC4)n(Cc4cc(C)n(C)n4)c3C[C@H]2CN1C(=O)c1ccccc1,-5.8,94.0,i,/,/
CN(CC(=O)NCCCc1ccccc1)Cc1ccc(Br)cc1,22.6,102.0,i,/,/
NS(=O)(=O)c1ccc(CCNc2ccn3nc(-c4ccccc4)cc3n2)cc1,0.6,103.0,i,/,/
CC(C)(C)C(=O)N1CCN(c2ccc3c(c2)C2CC3CCN2C(=O)OCc2ccccc2)CC1 (stereo unspecified),-1.1,96.0,i,/,/
CCN(CC)Cc1c(O)ccc2c([N+](=O)[O-])c(C)n(-c3ccc(OC)cc3)c12,-12.9,105.0,+,i,0.0
CCN(CC)c1ccc(C2C(C(=O)OCCOC(C)C)=C(C)NC3=C2C(=O)CCC3)cc1 (stereo unspecified),-1.2,101.0,i,/,/
C[C@@H]1CN([C@H](C)CO)C(=O)CCCn2nncc2CO[C@H]1CN(C)Cc1ccc(C(F)(F)F)cc1,-2.0,101.0,i,/,/
COc1ccccc1Cc1c(-c2ccc(OC)c(OC)c2)nc2c3ccccc3ccn12,3.3,95.0,i,/,/
CC1CN(C(=O)CN2C(=O)NC3(CCCCCCC3)C2=O)CC(C)O1 (stereo unspecified),0.4,103.0,+,i,0.8
CN(CCc1ccccc1)C(=O)c1ccc(NC(=O)Cc2ccc(NC(=O)C3CCCN(C(=O)c4ccccc4)C3)cc2)cc1 (stereo unspecified),-5.5,97.0,i,/,/
CC(=O)c1cccc(NC(=O)C2Cc3c(-c4cccc(C(C)=O)c4)ccnc3O2)c1 (stereo unspecified),1.0,96.0,i,/,/
CCOc1ccc(NC(=O)COC(=O)Cn2nc(C)c([N+](=O)[O-])c2C)cc1OCC,1.4,114.0,+,i,0.0
CC1CCN(c2ccc3nnc(CCC(=O)NCc4ccco4)n3n2)CC1,-13.9,92.0,i,/,/
Cc1nn(-c2ccccc2)c(N2CCCC2)c1/C=N/NC(=S)Nc1ccccc1F,0.3,98.0,+,+,0.6
O=C(NCc1ccccc1)C(C1CC1)n1c(=O)c(-c2cc3ccccc3[nH]2)nc2ccccc21 (stereo unspecified),8.1,/,i,/,/
CCCCNC(=O)C1(C)CCC(=O)N1CCCn1ccnc1 (stereo unspecified),0.9,102.0,i,/,/
COc1ccc(S(=O)(=O)N2CCN(C(=O)c3cc(C)nc4ccccc34)CC2)cc1OC,-1.4,95.0,i,/,/
CCc1nc2ccc(C(=O)NCCc3ccccn3)cn2c1N(C)CCC(C)C,0.8,87.0,i,/,/
C[C@H](CO)N1C[C@H](C)[C@@H](CN(C)C(=O)Nc2ccccc2)Oc2cc(Br)ccc2S1(=O)=O,13.5,94.0,i,/,/
C[C@]12C=CC(=O)C=C1CC[C@@H]1[C@@H]2[C@@H](O)C[C@@]2(C)[C@H]1CC[C@]2(O)C(=O)COC(=O)CCC(=O)NCCc1ccc(O)cc1,-10.9,101.0,i,/,/
COc1ccc(C=C2NC(=S)NC2=O)cc1,-2.9,98.0,i,/,/
O=C(CN1CCC(C(=O)c2ccc(Cl)cc2)CC1)NC1CCCC1,4.1,93.0,i,/,/
Cc1ccc(S(=O)(=O)CCSc2nc(C)cc(C)c2C#N)cc1,-1.7,99.0,+,i,0.0
CCOC(=O)CCc1cnccc1-c1cccc(OC)c1O,-1.8,101.0,i,/,/
Nc1nc2cc3c(cc2cc1C(=O)NCc1ccc(F)cc1)OCO3,-1.8,100.0,+,i,1.4
CC(/C=N/NC(=O)CSc1nc(C)cc(C)n1)=C\c1ccccc1,-1.2,101.0,i,/,/
O=S(=O)(c1ccc(Cl)cc1)N1CCN(Cc2c[nH]c3ccccc23)CC1,-0.2,97.0,i,i,0.5
COc1ccc(N2CC(C(=O)OCC(=O)c3ccc(C)cc3)CC2=O)cc1 (stereo unspecified),-5.0,97.0,+,i,0.3
COc1ccc(C(=O)NC(=S)NNC(=O)c2cnccn2)cc1,-0.6,96.0,?,/,/
C/C(=N/NC(=O)c1cccc(C)c1)c1c(O)cc(C)oc1=O,-1.3,93.0,i,i,0.5
